# Data reported in PubChem BioAssay AID1159580 (chemical genetic matrix, 2015).
# In all, about 5,500 compounds went through this assay and about 2,000 (36%) were called active. Another 18% or so got no clear call; they are omitted. The list shows a part of the results. A number with no mark means an inactive call. No stated cut-off is given here; in the data, active means normalized growth mostly below about 0.91 (no sharp cut-off); inconclusive means no clear call, values can overlap the other calls; inactive means mostly above about 0.92.
# Test: chemical genetic growth profiling, strain panel (AID 1159580);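 further: tested at 20 µM; growth read once vehicle control cultures reached saturation at 30 °C; 1 = growth at the plate median or of vehicle wells; lower values mean less growth of the strain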
# Settings: growth OD
structure (smiles),measurement,setting,value
C[n+]1c2cc(N)ccc2cc2ccc(N)cc21,normalized growth,"S. cerevisiae deletion strains, locus YKL009W, strain mrt4, hits give low values",0.933
same,normalized growth,"S. cerevisiae deletion strains, locus YKL068W, hits give low values",0.956
same,normalized growth,"S. cerevisiae deletion strains, locus YKL085W, strain MDH1 (second series), hits give low values",0.963
same,normalized growth,"S. cerevisiae deletion strains, locus YKL085W, strain MDH1, hits give low values",0.963
same,normalized growth,"S. cerevisiae deletion strains, locus YKL160W, strain elf1, hits give low values",0.586 (active)
same,normalized growth,"S. cerevisiae deletion strains, locus YKL190W, strain CNB1, hits give low values",0.85 (active)
same,normalized growth,"S. cerevisiae deletion strains, locus YKR001C, strain vps1, hits give low values",0.844 (active)
same,normalized growth,"S. cerevisiae deletion strains, locus YKR026C, strain gcn3, hits give low values",0.696 (active)
same,normalized growth,"S. cerevisiae deletion strains, locus YKR091W, strain srl3, hits give low values",0.784 (active)
same,normalized growth,"S. cerevisiae deletion strains, locus YLL001W, strain dnm1, hits give low values",0.456 (active)
same,normalized growth,"S. cerevisiae deletion strains, locus YLL026W, hits give low values",0.471 (active)
same,normalized growth,"S. cerevisiae deletion strains, locus YLL041C, strain sdh2, hits give low values",0.652 (active)
same,normalized growth,"S. cerevisiae deletion strains, locus YLR027C, strain aat2, hits give low values",0.446 (active)
same,normalized growth,"S. cerevisiae deletion strains, locus YLR039C, strain RIC1, hits give low values",0.906
same,normalized growth,"S. cerevisiae deletion strains, locus YLR058C, strain SHM2, hits give low values",0.743 (active)
same,normalized growth,"S. cerevisiae deletion strains, locus YLR102C, strain apc9, hits give low values",0.924 (active)
same,normalized growth,"S. cerevisiae deletion strains, locus YLR113W, strain HOG1, hits give low values",0.862
same,normalized growth,"S. cerevisiae deletion strains, locus YLR221C, strain rsa3, hits give low values",0.468 (active)
same,normalized growth,"S. cerevisiae deletion strains, locus YLR258W, strain gsy2, hits give low values",0.524 (active)
same,normalized growth,"S. cerevisiae deletion strains, locus YLR262C, strain YPT6 (second series), hits give low values",0.718 (active)
same,normalized growth,"S. cerevisiae deletion strains, locus YLR262C, strain YPT6, hits give low values",0.902
same,normalized growth,"S. cerevisiae deletion strains, locus YLR268W, strain sec22, hits give low values",0.776 (active)
same,normalized growth,"S. cerevisiae deletion strains, locus YLR320W, strain mms22, hits give low values",0.191 (active)
same,normalized growth,"S. cerevisiae deletion strains, locus YLR330W, strain CHS5, hits give low values",0.863 (active)
same,normalized growth,"S. cerevisiae deletion strains, locus YLR342W, strain FKS1 (second series), hits give low values",0.802
same,normalized growth,"S. cerevisiae deletion strains, locus YLR342W, strain FKS1, hits give low values",0.752 (active)
same,normalized growth,"S. cerevisiae deletion strains, locus YLR357W, strain rsc2, hits give low values",0.669 (active)
same,normalized growth,"S. cerevisiae deletion strains, locus YLR370C, strain arc18, hits give low values",0.506 (active)
same,normalized growth,"S. cerevisiae deletion strains, locus YLR371W, strain rom2, hits give low values",0.908 (active)
same,normalized growth,"S. cerevisiae deletion strains, locus YLR384C, strain iki3, hits give low values",0.682 (active)
same,normalized growth,"S. cerevisiae deletion strains, locus YLR418C, strain cdc73, hits give low values",0.727 (active)
same,normalized growth,"S. cerevisiae deletion strains, locus YML016C, strain PPZ1, hits give low values",0.806 (active)
same,normalized growth,"S. cerevisiae deletion strains, locus YML032C, strain rad52, hits give low values",0.195 (active)
same,normalized growth,"S. cerevisiae deletion strains, locus YML120C, strain ndi1, hits give low values",0.409 (active)
same,normalized growth,"S. cerevisiae deletion strains, locus YML124C, strain tub3, hits give low values",0.928 (active)
same,normalized growth,"S. cerevisiae deletion strains, locus YMR058W, strain fet3, hits give low values",0.531 (active)
same,normalized growth,"S. cerevisiae deletion strains, locus YMR078C, strain ctf18, hits give low values",0.783 (active)
same,normalized growth,"S. cerevisiae deletion strains, locus YMR125W, strain sto1, hits give low values",0.703 (active)
same,normalized growth,"S. cerevisiae deletion strains, locus YMR129W, hits give low values",0.648 (active)
same,normalized growth,"S. cerevisiae deletion strains, locus YMR205C, strain PFK2, hits give low values",0.439 (active)
same,normalized growth,"S. cerevisiae deletion strains, locus YMR223W, strain ubp8, hits give low values",0.717 (active)
same,normalized growth,"S. cerevisiae deletion strains, locus YMR231W, strain pep5, hits give low values",0.945
same,normalized growth,"S. cerevisiae deletion strains, locus YMR263W, strain SAP30, hits give low values",0.626 (active)
same,normalized growth,"S. cerevisiae deletion strains, locus YMR307W, strain GAS1, hits give low values",0.874
same,normalized growth,"S. cerevisiae deletion strains, locus YNL067W, strain RPL9B, hits give low values",0.698 (active)
same,normalized growth,"S. cerevisiae deletion strains, locus YNL071W, strain lat1, hits give low values",0.28 (active)
same,normalized growth,"S. cerevisiae deletion strains, locus YNL128W, strain TEP1, hits give low values",0.613 (active)
same,normalized growth,"S. cerevisiae deletion strains, locus YNL153C, strain GIM3, hits give low values",0.744 (active)
same,normalized growth,"S. cerevisiae deletion strains, locus YNL183C, strain NPR1, hits give low values",0.87
same,normalized growth,"S. cerevisiae deletion strains, locus YNL209W, strain ssb2, hits give low values",0.554 (active)
same,normalized growth,"S. cerevisiae deletion strains, locus YNL233W, strain BNI4, hits give low values",0.725 (active)
same,normalized growth,"S. cerevisiae deletion strains, locus YNL248C, strain rpa49, hits give low values",0.167 (active)
same,normalized growth,"S. cerevisiae deletion strains, locus YNL250W, strain rad50, hits give low values",0.817 (active)
same,normalized growth,"S. cerevisiae deletion strains, locus YNL271C, strain bni1, hits give low values",0.911 (active)
same,normalized growth,"S. cerevisiae deletion strains, locus YNL298W, strain CLA4, hits give low values",0.896 (active)
same,normalized growth,"S. cerevisiae deletion strains, locus YNL307C, strain MCK1, hits give low values",0.66 (active)
same,normalized growth,"S. cerevisiae deletion strains, locus YNL322C, strain KRE1 (second series), hits give low values",0.218 (active)
same,normalized growth,"S. cerevisiae deletion strains, locus YNL322C, strain KRE1, hits give low values",0.836 (active)
same,normalized growth,"S. cerevisiae deletion strains, locus YNR049C, strain mso1, hits give low values",0.677 (active)
same,normalized growth,"S. cerevisiae deletion strains, locus YNR052C, strain pop2, hits give low values",0.801 (active)
same,normalized growth,"S. cerevisiae deletion strains, locus YOL006C, strain TOP1, hits give low values",0.349 (active)
same,normalized growth,"S. cerevisiae deletion strains, locus YOL012C, strain htz1",0.393
same,normalized growth,"S. cerevisiae deletion strains, locus YOL147C, strain pex11, hits give low values",0.882 (active)
same,normalized growth,"S. cerevisiae deletion strains, locus YOR001W, strain rrp6, hits give low values",0.442 (active)
same,normalized growth,"S. cerevisiae deletion strains, locus YOR061W, strain CKA2, hits give low values",0.865 (active)
same,normalized growth,"S. cerevisiae deletion strains, locus YOR069W, strain VPS5, hits give low values",0.915 (active)
same,normalized growth,"S. cerevisiae deletion strains, locus YOR070C, strain gyp1, hits give low values",0.557 (active)
same,normalized growth,"S. cerevisiae deletion strains, locus YOR080W, strain dia2, hits give low values",0.409 (active)
same,normalized growth,"S. cerevisiae deletion strains, locus YOR083W, strain WHI5, hits give low values",0.452 (active)
same,normalized growth,"S. cerevisiae deletion strains, locus YOR106W, strain vam3, hits give low values",0.38 (active)
same,normalized growth,"S. cerevisiae deletion strains, locus YOR136W, strain idh2, hits give low values",0.91 (active)
same,normalized growth,"S. cerevisiae deletion strains, locus YOR144C, strain elg1, hits give low values",0.858 (active)
same,normalized growth,"S. cerevisiae deletion strains, locus YOR184W, strain ser1, hits give low values",0.664 (active)
same,normalized growth,"S. cerevisiae deletion strains, locus YOR231W, strain MKK1, hits give low values",0.822 (active)
same,normalized growth,"S. cerevisiae deletion strains, locus YOR265W, strain rbl2, hits give low values",0.599 (active)
same,normalized growth,"S. cerevisiae deletion strains, locus YOR270C, strain vph1, hits give low values",0.353 (active)
same,normalized growth,"S. cerevisiae deletion strains, locus YOR290C, strain snf2, hits give low values",0.447 (active)
same,normalized growth,"S. cerevisiae deletion strains, locus YOR316C, strain cot1, hits give low values",0.926
same,normalized growth,"S. cerevisiae deletion strains, locus YPL051W, strain arl3, hits give low values",0.597 (active)
same,normalized growth,"S. cerevisiae deletion strains, locus YPL055C, strain LGE1, hits give low values",0.678 (active)
same,normalized growth,"S. cerevisiae deletion strains, locus YPL078C, strain atp4, hits give low values",0.465 (active)
same,normalized growth,"S. cerevisiae deletion strains, locus YPL106C, strain sse1, hits give low values",0.695 (active)
same,normalized growth,"S. cerevisiae deletion strains, locus YPL240C, strain hsp82, hits give low values",0.685 (active)
same,normalized growth,"S. cerevisiae deletion strains, locus YPL241C, strain CIN2, hits give low values",0.88 (active)
same,normalized growth,"S. cerevisiae deletion strains, locus YPL256C, strain CLN2, hits give low values",0.903
same,normalized growth,"S. cerevisiae deletion strains, locus YPR119W, strain clb2, hits give low values",0.92 (active)
same,normalized growth,"S. cerevisiae deletion strains, locus YPR141C, strain kar3, hits give low values",0.93
same,normalized growth,"S. cerevisiae deletion strains, locus YPR163C, strain tif3, hits give low values",0.883 (active)
same,normalized growth,"S. cerevisiae deletion strains, locus YPR167C, strain met16, hits give low values",0.865 (active)
same,normalized growth,"S. cerevisiae deletion strains, strain wtn01, hits give low values",0.793 (active)
same,normalized growth,"S. cerevisiae strains, strain wild type, hits give low values",0.831 (active)
